Drawing on publication PMC7862700, “An all-to-all approach to the identification of sequence-specific readers for epigenetic DNA modifications on cytosine”, this text covers binding signal for one sequence.

Common to all, as to assay: DAPPL (digital affinity profiling via proximity ligation, sequencing); 10 mM Tris-HCl pH 7.5, 50 mM NaCl, 1 mM DTT, 4% glycerol, room temperature, 30 min; GST-TFs on glutathione beads, 16-mer random dsDNA library, 0.1% formaldehyde crosslink after washing; high values mean tight binding
Assay [1] addresses T1, FEV (Homo sapiens, UniProt Q99581 1-238).
T1 sequence: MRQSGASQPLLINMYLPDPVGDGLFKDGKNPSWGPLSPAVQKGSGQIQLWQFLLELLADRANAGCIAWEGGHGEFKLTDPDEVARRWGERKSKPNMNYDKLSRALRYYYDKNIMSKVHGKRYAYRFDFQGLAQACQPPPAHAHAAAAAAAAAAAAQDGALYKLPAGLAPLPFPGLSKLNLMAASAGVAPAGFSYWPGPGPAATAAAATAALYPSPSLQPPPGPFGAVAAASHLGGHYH
To be noted: protein: recombinant; tags: N-terminal GST; dsDNA, one strand shown. The gist of the method: (§1)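 Human transcription factors carrying a GST fusion were produced in yeast, bound to glutathione beads, tagged with DNA barcodes and pooled together with a tag-only sample. Each pool was held with 200 nmole of a random double-stranded 16-mer DNA library in Tris/NaCl/DTT/glycerol buffer for 30 min at room temperature, then washed, crosslinked in 0.1% formaldehyde, proximity-ligated with BsaI/T4 ligase (1 h, 37 °C), PCR-amplified and sequenced on an Illumina NextSeq500. Binding signal is the read frequency of each hexamer for a given factor divided by its frequency in the tag-only sample.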

In assay [2] the target is ETV5 (Homo sapiens, UniProt P41161 1-510). The conditions noted are these: protein: recombinant; tags: N-terminal GST; dsDNA, one strand shown. The gist of the method:
as §1

In assay [3] the target is HSF1 (Homo sapiens, UniProt Q00613 1-529). The conditions noted are these: protein: recombinant; tags: N-terminal GST; chain copies: 3; dsDNA, one strand shown. The gist of the method:
as §1

The target in assay [4] is T2, SPIC (Homo sapiens, UniProt Q8N5J4 1-248).
T2 sequence: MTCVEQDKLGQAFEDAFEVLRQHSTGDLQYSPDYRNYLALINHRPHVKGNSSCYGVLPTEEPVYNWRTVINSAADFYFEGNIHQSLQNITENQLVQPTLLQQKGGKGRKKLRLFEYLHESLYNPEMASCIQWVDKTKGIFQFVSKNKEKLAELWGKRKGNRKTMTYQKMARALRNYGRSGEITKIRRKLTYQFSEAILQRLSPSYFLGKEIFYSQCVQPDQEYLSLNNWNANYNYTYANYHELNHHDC
The conditions noted are these: protein: recombinant; tags: N-terminal GST; dsDNA, one strand shown. The gist of the method: as §1

Assay [5] concerns the target ELF4 (Homo sapiens, UniProt Q99607 1-663). The conditions noted are these: protein: recombinant; tags: N-terminal GST; dsDNA, one strand shown. The procedure, abridged: as §1
Assay [6] deals with T3, ELK4 (Homo sapiens, UniProt P28324-2 1-405).
T3 sequence: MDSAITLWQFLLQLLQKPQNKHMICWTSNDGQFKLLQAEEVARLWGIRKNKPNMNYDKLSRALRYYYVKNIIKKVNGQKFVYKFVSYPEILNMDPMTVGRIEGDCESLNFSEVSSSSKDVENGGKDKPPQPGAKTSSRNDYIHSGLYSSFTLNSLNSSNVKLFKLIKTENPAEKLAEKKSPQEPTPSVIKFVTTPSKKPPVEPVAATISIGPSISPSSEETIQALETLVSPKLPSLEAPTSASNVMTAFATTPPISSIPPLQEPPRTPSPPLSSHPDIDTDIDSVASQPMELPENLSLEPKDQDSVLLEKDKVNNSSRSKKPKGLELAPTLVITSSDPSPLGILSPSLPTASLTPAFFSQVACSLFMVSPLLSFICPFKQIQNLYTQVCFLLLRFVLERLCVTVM
To be noted: protein: recombinant; tags: N-terminal GST; dsDNA, one strand shown. The gist of the method: as §1

In assay [7] the target is T4, ETV2 (Homo sapiens, UniProt O00321 1-342).
T4 sequence: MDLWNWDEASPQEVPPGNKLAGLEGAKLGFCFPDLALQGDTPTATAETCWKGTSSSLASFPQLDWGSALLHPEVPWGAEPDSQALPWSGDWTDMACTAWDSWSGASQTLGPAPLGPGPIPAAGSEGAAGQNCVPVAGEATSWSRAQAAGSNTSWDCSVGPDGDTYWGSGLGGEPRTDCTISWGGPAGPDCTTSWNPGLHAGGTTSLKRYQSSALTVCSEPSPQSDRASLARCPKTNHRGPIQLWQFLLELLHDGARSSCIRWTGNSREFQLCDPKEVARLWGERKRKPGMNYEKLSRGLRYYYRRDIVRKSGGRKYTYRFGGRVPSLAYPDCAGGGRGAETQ
The conditions noted are these: protein: recombinant; tags: N-terminal GST; dsDNA, one strand shown. The gist of the method:
as §1

Assay [8] deals with T5, ELF3 (Homo sapiens, UniProt P78545 1-371).
T5 sequence: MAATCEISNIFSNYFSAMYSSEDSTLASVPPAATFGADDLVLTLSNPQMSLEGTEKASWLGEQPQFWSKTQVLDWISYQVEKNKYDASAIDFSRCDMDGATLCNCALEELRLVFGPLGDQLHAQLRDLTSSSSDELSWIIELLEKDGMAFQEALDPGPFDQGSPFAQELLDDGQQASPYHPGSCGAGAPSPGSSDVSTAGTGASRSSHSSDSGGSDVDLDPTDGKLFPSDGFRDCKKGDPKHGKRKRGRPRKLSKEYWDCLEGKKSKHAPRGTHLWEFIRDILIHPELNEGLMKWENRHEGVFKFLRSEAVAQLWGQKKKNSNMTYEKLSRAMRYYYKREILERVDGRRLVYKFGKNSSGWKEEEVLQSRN
The conditions noted are these: protein: recombinant; tags: N-terminal GST; dsDNA, one strand shown. The procedure, abridged:
as §1

Assay [9] addresses CRX (Homo sapiens, UniProt O43186 1-299). The conditions noted are these: protein: recombinant; tags: N-terminal GST; dsDNA, one strand shown. The gist of the method: as §1
In assay [10] the target is ETV1 (Homo sapiens, UniProt P50549 1-477). The conditions noted are these: protein: recombinant; tags: N-terminal GST; dsDNA, one strand shown. The gist of the method:
as §1

The target in assay [11] is T6, ERF (Homo sapiens, UniProt P50548 1-548).
T6 sequence: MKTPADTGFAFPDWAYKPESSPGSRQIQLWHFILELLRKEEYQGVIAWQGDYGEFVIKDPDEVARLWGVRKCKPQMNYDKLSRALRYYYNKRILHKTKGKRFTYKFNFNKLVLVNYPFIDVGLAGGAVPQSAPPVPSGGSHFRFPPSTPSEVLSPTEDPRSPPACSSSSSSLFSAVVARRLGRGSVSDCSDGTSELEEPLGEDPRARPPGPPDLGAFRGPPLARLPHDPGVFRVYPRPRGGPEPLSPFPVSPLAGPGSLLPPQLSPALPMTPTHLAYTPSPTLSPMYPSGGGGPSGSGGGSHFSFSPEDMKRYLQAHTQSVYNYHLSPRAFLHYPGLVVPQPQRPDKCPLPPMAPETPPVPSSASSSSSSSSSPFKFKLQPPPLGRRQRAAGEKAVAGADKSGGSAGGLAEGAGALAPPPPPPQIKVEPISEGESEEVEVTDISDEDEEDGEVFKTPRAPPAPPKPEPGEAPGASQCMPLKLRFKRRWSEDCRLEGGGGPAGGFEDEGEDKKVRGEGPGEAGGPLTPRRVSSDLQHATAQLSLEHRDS
To be noted: protein: recombinant; tags: N-terminal GST; dsDNA, one strand shown. The gist of the method:
as §1

Assay [12] has as its target T7, ETV3L (Homo sapiens, UniProt Q6ZN32 1-361).
T7 sequence: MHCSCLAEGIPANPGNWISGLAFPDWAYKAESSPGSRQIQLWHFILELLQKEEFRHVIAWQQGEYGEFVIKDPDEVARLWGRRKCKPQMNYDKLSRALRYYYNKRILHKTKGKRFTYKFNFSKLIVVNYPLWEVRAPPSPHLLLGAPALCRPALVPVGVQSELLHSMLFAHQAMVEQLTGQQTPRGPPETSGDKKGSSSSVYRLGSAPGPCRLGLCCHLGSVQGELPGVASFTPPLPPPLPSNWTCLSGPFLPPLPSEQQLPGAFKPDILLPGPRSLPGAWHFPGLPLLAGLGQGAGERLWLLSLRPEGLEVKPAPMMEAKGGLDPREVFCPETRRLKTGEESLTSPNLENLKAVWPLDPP
The conditions noted are these: protein: recombinant; tags: N-terminal GST; dsDNA, one strand shown. The procedure, abridged: as §1

The target in assay [13] is T8, ETS2 (Homo sapiens, UniProt P15036 1-469).
T8 sequence: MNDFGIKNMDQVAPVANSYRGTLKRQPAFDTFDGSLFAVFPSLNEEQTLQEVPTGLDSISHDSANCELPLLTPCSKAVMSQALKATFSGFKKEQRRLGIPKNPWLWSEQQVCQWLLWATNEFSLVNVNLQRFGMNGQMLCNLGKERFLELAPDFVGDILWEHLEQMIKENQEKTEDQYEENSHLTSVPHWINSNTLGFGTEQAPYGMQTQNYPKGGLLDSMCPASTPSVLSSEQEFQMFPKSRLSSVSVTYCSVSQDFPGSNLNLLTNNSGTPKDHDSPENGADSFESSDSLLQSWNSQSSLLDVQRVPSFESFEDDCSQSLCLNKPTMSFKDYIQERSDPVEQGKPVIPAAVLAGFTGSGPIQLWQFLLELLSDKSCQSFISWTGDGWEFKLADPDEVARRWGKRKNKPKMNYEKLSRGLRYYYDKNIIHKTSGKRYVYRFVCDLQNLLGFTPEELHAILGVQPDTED
The conditions noted are these: protein: recombinant; tags: N-terminal GST; dsDNA, one strand shown. The gist of the method:
as §1

The target in assay [14] is T9, SPDEF (Homo sapiens, UniProt O95238 1-335).
T9 sequence: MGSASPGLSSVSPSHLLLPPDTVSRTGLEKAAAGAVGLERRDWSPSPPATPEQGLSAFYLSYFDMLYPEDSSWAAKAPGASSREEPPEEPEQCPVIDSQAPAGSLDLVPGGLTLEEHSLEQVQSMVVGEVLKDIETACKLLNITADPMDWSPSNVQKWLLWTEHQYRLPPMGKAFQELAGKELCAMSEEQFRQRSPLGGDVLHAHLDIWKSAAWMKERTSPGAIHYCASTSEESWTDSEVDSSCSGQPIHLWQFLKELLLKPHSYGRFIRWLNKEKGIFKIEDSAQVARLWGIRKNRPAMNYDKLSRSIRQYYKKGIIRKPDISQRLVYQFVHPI
To be noted: protein: recombinant; tags: N-terminal GST; dsDNA, one strand shown. The procedure, abridged:
as §1

Assay [15] has as its target T10, ETV7 (Homo sapiens, UniProt Q9Y603 1-341).
T10 sequence: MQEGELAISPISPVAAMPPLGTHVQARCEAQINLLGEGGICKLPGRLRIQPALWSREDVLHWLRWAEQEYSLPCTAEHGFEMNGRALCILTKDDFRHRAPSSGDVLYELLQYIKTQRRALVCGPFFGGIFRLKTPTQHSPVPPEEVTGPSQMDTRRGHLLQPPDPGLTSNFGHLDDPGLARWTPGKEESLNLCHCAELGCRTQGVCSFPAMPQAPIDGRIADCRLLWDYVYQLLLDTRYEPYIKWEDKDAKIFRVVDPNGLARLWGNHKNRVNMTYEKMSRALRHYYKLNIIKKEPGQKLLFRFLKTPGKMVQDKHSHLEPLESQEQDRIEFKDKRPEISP
The conditions noted are these: protein: recombinant; tags: N-terminal GST; dsDNA, one strand shown. The gist of the method:
as §1

Assay [16] deals with T11, ELF5 (Homo sapiens, UniProt Q9UKW6-2 1-255).
T11 sequence: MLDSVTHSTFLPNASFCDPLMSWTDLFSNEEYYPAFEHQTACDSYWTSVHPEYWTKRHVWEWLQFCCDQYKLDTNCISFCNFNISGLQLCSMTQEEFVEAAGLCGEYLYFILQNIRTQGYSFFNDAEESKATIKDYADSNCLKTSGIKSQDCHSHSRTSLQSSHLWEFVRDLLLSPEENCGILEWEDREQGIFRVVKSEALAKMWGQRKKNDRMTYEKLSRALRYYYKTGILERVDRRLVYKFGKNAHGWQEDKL
The conditions noted are these: protein: recombinant; tags: N-terminal GST; dsDNA, one strand shown. The procedure, abridged:
as §1

Assay [17] deals with T12, ETV3 (Homo sapiens, UniProt P41162-2 1-143).
T12 sequence: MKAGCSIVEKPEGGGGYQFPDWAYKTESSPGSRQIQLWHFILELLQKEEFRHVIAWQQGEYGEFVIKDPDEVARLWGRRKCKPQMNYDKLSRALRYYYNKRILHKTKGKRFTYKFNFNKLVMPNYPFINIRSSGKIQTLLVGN
The conditions noted are these: protein: recombinant; tags: N-terminal GST; dsDNA, one strand shown. The gist of the method:
as §1

The target in assay [18] is ETV6 (Homo sapiens, UniProt P41212 1-452). To be noted: protein: recombinant; tags: N-terminal GST; dsDNA, one strand shown. The procedure, abridged: as §1
Chain of ETV6 (P41212 whole entry): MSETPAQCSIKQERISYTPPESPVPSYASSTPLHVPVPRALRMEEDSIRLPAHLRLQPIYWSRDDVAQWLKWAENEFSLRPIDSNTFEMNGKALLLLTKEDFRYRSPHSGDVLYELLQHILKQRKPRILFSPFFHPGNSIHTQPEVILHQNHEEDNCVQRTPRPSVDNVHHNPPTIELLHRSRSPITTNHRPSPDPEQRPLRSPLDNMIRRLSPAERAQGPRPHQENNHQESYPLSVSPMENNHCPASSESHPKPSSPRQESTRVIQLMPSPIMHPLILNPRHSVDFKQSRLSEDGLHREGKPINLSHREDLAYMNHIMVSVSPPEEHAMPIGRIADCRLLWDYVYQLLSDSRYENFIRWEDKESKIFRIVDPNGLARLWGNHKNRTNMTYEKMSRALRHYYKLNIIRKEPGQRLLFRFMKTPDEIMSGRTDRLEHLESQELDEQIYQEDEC

Chain of ETV1 (P50549 whole entry): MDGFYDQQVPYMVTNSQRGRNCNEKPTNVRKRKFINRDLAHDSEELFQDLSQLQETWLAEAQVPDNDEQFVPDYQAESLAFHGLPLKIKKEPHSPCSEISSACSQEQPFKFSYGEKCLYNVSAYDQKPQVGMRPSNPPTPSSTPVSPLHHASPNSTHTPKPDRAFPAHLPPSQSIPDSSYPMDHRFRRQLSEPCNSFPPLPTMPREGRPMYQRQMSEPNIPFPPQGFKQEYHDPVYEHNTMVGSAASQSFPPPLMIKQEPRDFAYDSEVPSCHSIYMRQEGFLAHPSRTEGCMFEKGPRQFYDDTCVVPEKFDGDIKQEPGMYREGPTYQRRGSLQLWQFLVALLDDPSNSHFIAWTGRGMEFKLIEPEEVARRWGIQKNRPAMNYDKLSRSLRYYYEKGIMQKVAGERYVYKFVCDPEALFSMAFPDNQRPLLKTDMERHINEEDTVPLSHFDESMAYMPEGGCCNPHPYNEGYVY
Chain of ETV5 (P41161 whole entry): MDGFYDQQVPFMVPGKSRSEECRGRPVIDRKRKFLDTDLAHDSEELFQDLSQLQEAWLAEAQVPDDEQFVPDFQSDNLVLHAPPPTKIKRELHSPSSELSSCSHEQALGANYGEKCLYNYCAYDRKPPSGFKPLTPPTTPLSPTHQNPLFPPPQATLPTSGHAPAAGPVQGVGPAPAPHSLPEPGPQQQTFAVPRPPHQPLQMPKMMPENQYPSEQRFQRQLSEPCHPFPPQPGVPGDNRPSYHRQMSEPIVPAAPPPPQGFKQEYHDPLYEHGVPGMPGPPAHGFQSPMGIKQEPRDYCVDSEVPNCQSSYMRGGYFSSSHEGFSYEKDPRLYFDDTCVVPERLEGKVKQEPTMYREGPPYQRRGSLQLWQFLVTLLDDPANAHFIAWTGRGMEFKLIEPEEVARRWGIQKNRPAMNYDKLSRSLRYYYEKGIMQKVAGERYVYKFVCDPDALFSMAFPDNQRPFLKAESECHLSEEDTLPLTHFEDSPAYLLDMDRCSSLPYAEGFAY
Chain of CRX (O43186 whole entry): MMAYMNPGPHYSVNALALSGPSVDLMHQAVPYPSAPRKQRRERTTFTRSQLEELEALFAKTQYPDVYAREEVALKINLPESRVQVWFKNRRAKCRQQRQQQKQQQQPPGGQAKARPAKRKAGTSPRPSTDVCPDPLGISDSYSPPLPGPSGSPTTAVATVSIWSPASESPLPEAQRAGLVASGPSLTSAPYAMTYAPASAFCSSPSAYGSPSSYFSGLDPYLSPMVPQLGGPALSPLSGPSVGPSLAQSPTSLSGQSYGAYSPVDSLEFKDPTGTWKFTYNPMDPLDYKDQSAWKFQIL
Chain of HSF1 (Q00613 whole entry): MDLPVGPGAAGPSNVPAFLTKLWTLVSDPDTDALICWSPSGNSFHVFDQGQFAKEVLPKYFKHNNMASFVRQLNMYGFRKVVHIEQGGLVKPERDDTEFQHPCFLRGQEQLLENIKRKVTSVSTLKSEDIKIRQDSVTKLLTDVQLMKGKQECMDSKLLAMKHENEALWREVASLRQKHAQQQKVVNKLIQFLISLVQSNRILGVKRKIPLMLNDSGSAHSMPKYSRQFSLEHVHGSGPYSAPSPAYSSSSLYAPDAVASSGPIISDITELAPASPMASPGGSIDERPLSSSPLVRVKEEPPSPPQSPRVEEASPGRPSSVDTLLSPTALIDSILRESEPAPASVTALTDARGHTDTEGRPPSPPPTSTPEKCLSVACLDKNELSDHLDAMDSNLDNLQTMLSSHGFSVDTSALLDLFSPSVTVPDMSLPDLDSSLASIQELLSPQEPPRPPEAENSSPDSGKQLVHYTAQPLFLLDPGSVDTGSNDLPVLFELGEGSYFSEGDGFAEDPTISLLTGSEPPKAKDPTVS
Chain of ELF4 (Q99607 whole entry): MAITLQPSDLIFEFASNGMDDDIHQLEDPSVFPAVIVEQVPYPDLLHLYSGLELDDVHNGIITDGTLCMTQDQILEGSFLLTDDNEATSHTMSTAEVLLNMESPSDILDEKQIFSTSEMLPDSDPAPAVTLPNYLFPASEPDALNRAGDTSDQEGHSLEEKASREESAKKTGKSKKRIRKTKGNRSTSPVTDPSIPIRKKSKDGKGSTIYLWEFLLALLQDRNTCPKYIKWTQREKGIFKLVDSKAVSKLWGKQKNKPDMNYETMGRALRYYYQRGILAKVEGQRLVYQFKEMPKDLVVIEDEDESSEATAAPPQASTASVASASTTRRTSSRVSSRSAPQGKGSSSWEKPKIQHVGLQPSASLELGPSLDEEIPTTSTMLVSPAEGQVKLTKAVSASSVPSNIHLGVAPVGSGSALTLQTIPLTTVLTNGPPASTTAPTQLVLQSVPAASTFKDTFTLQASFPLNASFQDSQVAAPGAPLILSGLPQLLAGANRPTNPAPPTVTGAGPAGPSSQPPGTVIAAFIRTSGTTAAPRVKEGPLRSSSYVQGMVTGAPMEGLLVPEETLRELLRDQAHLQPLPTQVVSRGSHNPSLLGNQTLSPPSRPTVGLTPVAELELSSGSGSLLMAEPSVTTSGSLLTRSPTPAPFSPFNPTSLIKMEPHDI

On to CTGGAA, for which the binding signal in [1] was 1.2 fold enrichment (6-mer frequency, TF over GST control); in [2] it was 1.29 fold enrichment (6-mer frequency, TF over GST control); in [3] it was 4.43 fold enrichment (6-mer frequency, TF over GST control); in assay [4], 1.2 fold enrichment (6-mer frequency, TF over GST control); in assay [5] it was 1.23 fold enrichment (6-mer frequency, TF over GST control); in [6], 1.08 fold enrichment (6-mer frequency, TF over GST control). Also, the binding signal was 1.43 fold enrichment (6-mer frequency, TF over GST control) in [7]; 1.11 fold enrichment (6-mer frequency, TF over GST control) in [8]; 1.89 fold enrichment (6-mer frequency, TF over GST control) in assay [9]; 1.32 fold enrichment (6-mer frequency, TF over GST control) in assay [10]; 1.26 fold enrichment (6-mer frequency, TF over GST control) in [11]; 1.36 fold enrichment (6-mer frequency, TF over GST control) in assay [12]. Besides, the binding signal in assay [13] was 1.3 fold enrichment (6-mer frequency, TF over GST control); in assay [14] it was 1.16 fold enrichment (6-mer frequency, TF over GST control); in [15], 1.32 fold enrichment (6-mer frequency, TF over GST control); in assay [16] it was 1.34 fold enrichment (6-mer frequency, TF over GST control); in assay [17], 1.27 fold enrichment (6-mer frequency, TF over GST control); in [18], 1.34 fold enrichment (6-mer frequency, TF over GST control).
